Data: PubChem BioAssay (Tox21)
Values joined by “and” are separate entries in the source; they are usually repeats but may differ in a detail not shown here. Equal entries are not always repeated. Results filed as inconclusive are left out. Where a structure was tested more than once in an assay, its records may differ in their call. Active and inactive are the calls of the source. The call rests on the fitted dose curve; in most records, active means well fitted curve in the direction sought with a large enough effect in the repeat runs; inconclusive means weak or mixed curves; inactive means no such curve, though single readings can be large; an effect the other way counts as inactive or inconclusive.

Columns and labels:
[1] = qHTS RealTime-Glo MT Cell Viability Assay in HEK293 cells - 32 hour (AID 1224868); further: top concentration of the series differs between compounds; nearly all actives have a fitted effect of over 50% in size
Outline: (§1)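 Reads taken at 0, 8, 16, 24, 32 and 40 h from the same wells. HEK293 cells (600/well) carried RealTime-Glo reagents from seeding, with compound added after a 5 h settle at 37 C.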

[2] = A CellTox Green Cytotoxicity Assay to monitor cytotoxicity in HEK293 cells - 0 hour (AID 1224869); further: nearly all actives have a fitted effect of over 50% in size; further: potency means the concentration at half of the fitted maximal effect
Outline: (§2)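 Read-out: fluorescence of a cell-impermeant cyanine dye staining DNA of dead cells, proportional to cytotoxicity. HEK293, 600 cells/well with reagent, compound (23 nL DMSO) added after 5 h; reads at 0, 8, 16, 24, 32, 40 h.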

[3] = qHTS RealTime-Glo MT Cell Viability Assay in HepG2 cells - 40 hour (AID 1224870); further: nearly all actives have a fitted effect of over 50% in size
Outline: (§3)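 HepG2 cells (600/well) mixed with RealTime-Glo MT reagent, settled 5 h at 37 C/5% CO2 before compound addition. Nonlytic NanoLuc luminescence from viable-cell prosubstrate reduction read repeatedly during 40 h treatment at 37 C.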

[4] = A CellTox Green Cytotoxicity Assay to monitor cytotoxicity in HEK293 cells - 40 hour (AID 1224871); further: nearly all actives have a fitted effect of over 45% in size; further: potency means the concentration at half of the fitted maximal effect
Outline: as §2

[5] = qHTS RealTime-Glo MT Cell Viability Assay in HEK293 cells - 16 hour (AID 1224872); further: top concentration of the series differs between compounds; nearly all actives have a fitted effect of over 50% in size
Outline: as §1

[6] = qHTS RealTime-Glo MT Cell Viability Assay in HEK293 cells - 40 hour (AID 1224874); settings: RealTime-Glo luminescence; max response: stronger effect = lower value; further: nearly all actives have a fitted effect of over 50% in size
Outline: (§4)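 Luminescence readout at each listed time point; HEK293, 600 cells/well, RealTime-Glo MT reagent added with cells; compounds pinned (23 nL in DMSO) after 5 h at 37 C; continuous culture at 37 C.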

[7] = A CellTox Green Cytotoxicity Assay to monitor cytotoxicity in HEK293 cells - 24 hour (AID 1224875); further: series mostly up to about 77 µM; nearly all actives have a fitted effect of over 45% in size
Outline: as §2

[8] = A CellTox Green Cytotoxicity Assay to monitor cytotoxicity in HepG2 cells - 16 hour (AID 1224876); further: nearly all actives have a fitted effect of over 45% in size
Outline: (§5)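 HepG2, 600 cells/well premixed w/ CellTox Green; 5 h settle, 37 C/5% CO2; pintool cpd add (DMSO); 37 C, 40 h; fluorescence read at 0, 8, 16, 24, 32, 40 h.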

[9] = qHTS RealTime-Glo MT Cell Viability Assay in HepG2 cells - 32 hour (AID 1224877); further: nearly all actives have a fitted effect of over 55% in size
Outline: (§6)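 HepG2 suspension premixed with RealTime-Glo reagents is plated at 600 cells per well and left 5 h at 37 C/5% CO2. Compounds in DMSO then go in, and bioluminescence reflecting viable cell number is recorded over 40 h.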

[10] = A CellTox Green Cytotoxicity Assay to monitor cytotoxicity in HepG2 cells - 24 hour (AID 1224878); further: nearly all actives have a fitted effect of over 45% in size; further: potency means the concentration at half of the fitted maximal effect
Outline: as §5

[11] = A CellTox Green Cytotoxicity Assay to monitor cytotoxicity in HepG2 cells - 40 hour (AID 1224879); further: nearly all actives have a fitted effect of over 40% in size; further: potency means the concentration at half of the fitted maximal effect
Outline: as §5

[12] = qHTS RealTime-Glo MT Cell Viability Assay in HEK293 cells - 0 hour (AID 1224880)
Outline: as §4

[13] = A CellTox Green Cytotoxicity Assay to monitor cytotoxicity in HEK293 cells - 32 hour (AID 1224881); further: nearly all actives have a fitted effect of over 40% in size; further: potency means the concentration at half of the fitted maximal effect
Outline: as §2

[14] = A CellTox Green Cytotoxicity Assay to monitor cytotoxicity in HepG2 cells - 0 hour (AID 1224882); further: nearly all actives have a fitted effect of over 35% in size; further: potency means the concentration at half of the fitted maximal effect
Outline: as §5

[15] = A CellTox Green Cytotoxicity Assay to monitor cytotoxicity in HepG2 cells - 32 hour (AID 1224883); further: nearly all actives have a fitted effect of over 50% in size; further: potency means the concentration at half of the fitted maximal effect
Outline: as §5

[16] = A CellTox Green Cytotoxicity Assay to monitor cytotoxicity in HEK293 cells - 8 hour (AID 1224884); further: nearly all actives have a fitted effect of over 35% in size; further: potency means the concentration at half of the fitted maximal effect
Outline: as §2

[17] = qHTS RealTime-Glo MT Cell Viability Assay in HepG2 cells - 8 hour (AID 1224873); further: nearly all actives have a fitted effect of over 55% in size
Outline: as §3

[18] = qHTS RealTime-Glo MT Cell Viability Assay in HepG2 cells - 24 hour (AID 1224867); further: nearly all actives have a fitted effect of over 50% in size
Outline: as §6
On the % scale 0 is the no-effect control and ±100 the full control effect.

Cc1[nH]c(=O)n(C(C)(C)C)c(=O)c1Cl
inactive: Potency [1] | Potency [2] | outcome [3] | Potency [4] | outcome [5] | max response [6] -2.63% and 1.93% | Potency [7] | Potency [8] | outcome [9] | Potency [10] | Potency [11] | outcome [12] | Potency [13] | Potency [14] | Potency [15] | Potency [16]

CC(C)(C)OOC(=O)c1ccccc1
inactive: Potency [1] | Potency [2] | outcome [3] | Potency [4] | outcome [5] | max response [6] -10.9% and 1.81% | Potency [7] | Potency [8] | outcome [9] | Potency [10] | Potency [11] | outcome [12] | Potency [13] | Potency [14] | Potency [15] | Potency [16]

O=c1n(Cl)c(=O)n(Cl)c(=O)n1Cl
inactive: Potency [1] | Potency [2] | outcome [3] | Potency [4] | outcome [5] | outcome [17] | max response [6] 1.37% and 3.54% | Potency [7] | Potency [8] | outcome [9] | Potency [10] | Potency [11] | outcome [12] | Potency [13] | Potency [14] | Potency [15] | Potency [16]

OCCN(CCO)CCO
inactive: Potency [1] | Potency [2] | outcome [3] | Potency [4] | outcome [5] | outcome [17] | max response [6] -6.59% and 8.79% | Potency [7] | Potency [8] | outcome [9] | Potency [10] | Potency [11] | Potency [13] | Potency [14] | Potency [15] | Potency [16]

Nc1c(Cl)c(Cl)nc(C(=O)O)c1Cl
inactive: Potency [1] | Potency [2] | outcome [3] | Potency [4] | outcome [5] | outcome [17] | max response [6] 19.5% and -5.11% and 22.8% | Potency [7] | outcome [9] | Potency [10] | Potency [11] | Potency [13] | Potency [14] | Potency [15] | Potency [16]

O=C(O)c1ccccn1
inactive: Potency [1] | Potency [2] | outcome [3] | Potency [4] | outcome [5] | outcome [17] | max response [6] -2.82% and 14.7% | Potency [7] | Potency [8] | outcome [9] | Potency [10] | Potency [11] | Potency [13] | Potency [14] | Potency [15] | Potency [16]

O=S(=O)(c1ccc(Cl)cc1)c1cc(Cl)c(Cl)cc1Cl
inactive: Potency [1] | Potency [2] | outcome [3] | Potency [4] | outcome [5] | outcome [17] | Potency [7] | outcome [9] | Potency [10] | Potency [11] | outcome [12] | Potency [13] | Potency [14] | Potency [15] | Potency [16]

CCNc1nc(NC(C)C)nc(SC)n1
inactive: Potency [1] | Potency [2] | outcome [3] | Potency [4] | outcome [5] | max response [6] -1.45% | Potency [7] | Potency [8] | outcome [9] | Potency [10] | Potency [11] | Potency [13] | Potency [14] | Potency [15] | Potency [16]

COC(=O)NC(=S)Nc1ccccc1NC(=S)NC(=O)OC
inactive: outcome [18] | Potency [1] | Potency [2] | outcome [3] | Potency [4] | outcome [5] | Potency [7] | outcome [9] | Potency [10] | Potency [11] | outcome [12] | Potency [13] | Potency [14] | Potency [15] | Potency [16]

CCCCCCCCCCCC#N
inactive: outcome [18] | Potency [1] | outcome [3] | outcome [5] | max response [6] -12% and 12.1% | outcome [9]
inactive and 45.2 µM (active): Potency [2] | Potency [10] | Potency [14] | Potency [15] | Potency [16]
inactive and 40.3 µM (active): Potency [4] | Potency [13]
inactive and 50.7 µM (active): Potency [11]

Cc1cc(-c2cc(C)c(N)c(C)c2)cc(C)c1N
inactive: Potency [1] | Potency [2] | outcome [3] | Potency [4] | outcome [5] | outcome [17] | max response [6] -25.8% and -12.6% | Potency [7] | Potency [8] | outcome [9] | Potency [10] | Potency [11] | outcome [12] | Potency [13] | Potency [14] | Potency [15] | Potency [16]

CCCCCCCCCl
inactive: Potency [1] | Potency [2] | outcome [3] | Potency [4] | outcome [5] | outcome [17] | max response [6] 2.47% and 5.32% | Potency [7] | outcome [9] | Potency [10] | Potency [11] | Potency [13] | Potency [14] | Potency [15] | Potency [16]

C1CC2OC2CC1C1CO1 (centres undefined)
inactive: outcome [18] | Potency [1] | Potency [2] | outcome [3] | Potency [4] | outcome [5] | max response [6] 9.84% | Potency [7] | outcome [9] | Potency [10] | Potency [11] | outcome [12] | Potency [13] | Potency [14] | Potency [15] | Potency [16]

O=c1[nH]c2ccccc2c(=O)o1
inactive: Potency [1] | Potency [2] | outcome [3] | Potency [4] | outcome [5] | max response [6] -0.172% | Potency [7] | Potency [8] | outcome [9] | Potency [10] | Potency [11] | outcome [12] | Potency [13] | Potency [14] | Potency [15] | Potency [16]
